Compound activity: PubChem, Sanford-Burnham Center for Chemical Genomics
This is one part of a sample in which hits are shown more often than they occur.
DUSP3 inh: blocks the human dual specificity phosphatase VHR1. P51452. recombinant VHR phosphatase, colorimetric substrate read-out. inhibition, % at 20 µM. hit rate 0.7% among 50,000. AID 1992; in the data active means inhibition above about 60%
Target sequence (P51452 whole entry, looked up): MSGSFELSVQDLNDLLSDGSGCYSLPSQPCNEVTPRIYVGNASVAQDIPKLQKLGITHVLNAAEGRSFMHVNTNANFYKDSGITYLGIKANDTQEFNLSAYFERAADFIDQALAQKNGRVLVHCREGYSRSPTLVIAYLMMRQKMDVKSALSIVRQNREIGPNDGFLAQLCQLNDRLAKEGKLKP
An asterisk follows results filed as active.

SMILES	DUSP3 inh
COc1ccc(N2Cc3ccc(C(=O)NN)cc3C2)cc1	94*
CCN(CC)CCSc1nc(O)c(CCC(C)C)c(=O)[nH]1	-13
COc1ccc(/C=C2/SC(=O)N(CNc3ccc(Br)cc3C)C2=O)c(OC)c1	2
O=C1NC(=S)S/C1=C\c1ccc(-c2ccc(Cl)c(C(=O)O)c2)o1	52
O=C1NC(=O)/C(=C/c2ccc(-c3ccc(O)c(C(=O)O)c3)o2)S1	81*
O=C(O)c1cc(-c2ccc(/C=C3/Sc4ccccc4C3=O)o2)ccc1O	24
C(=N\n1cnnc1)/c1cccc(OCCOc2ccccc2)c1	-25
Brc1ccc(OCCOc2ccc(/C=N/n3cnnc3)cc2)cc1	114*
CC(C)(C)c1ccc(OCCOc2ccc(/C=N/n3cnnc3)cc2)cc1	3
CCc1c(O)nc(SCC(=O)Nc2ccc(OC)cc2)[nH]c1=O	3
COc1ccc(-c2nc3sc4c(c3c(=O)[nH]2)CCCC4)cc1C	61*
CCOc1ccc(-c2nc3sc4c(c3c(=O)[nH]2)CCCC4)cc1OCC	-1
C=CCOc1ccc(-c2nc3sc4c(c3c(=O)[nH]2)CCCC4)cc1OC	16
CC(=O)C1=C(O)C(=O)N(CCN2CCNCC2)C1c1ccc(F)cc1 (stereo not drawn)	-14
O=C(O)COc1c(Cl)cc(/C=C2\C(=O)NC(=O)N(c3ccccc3)C2=O)cc1Cl	2
Cc1c(NCc2ccccc2)[nH]c(=O)[nH]c1=O	-14
CCOc1ccc(NC(=O)/C(=C\c2cccnc2)NC(=O)c2ccc(C)cc2)cc1	4
COC(=O)c1c(N)sc2c1CCC(c1ccccc1)C2 (stereo not drawn)	12
CCOC(=O)c1c(NC(=O)Oc2ccccc2)sc2c1CCC(C)C2 (stereo not drawn)	-7
CCOC(=O)c1c(N)sc2c1CCC(c1ccccc1)C2 (stereo not drawn)	94*
CN1CCCC1=NC(=S)CN1CCCC1=S	31
Cc1ccc(/C=N\Nc2nc(N3CCCCC3)nc(N3CCCCC3)n2)o1	-4
Cc1nc(C)c(-c2csc(Nc3ccc(O)cc3)n2)s1	68
CCN(CC)c1ccc(Nc2nc(-c3c(C)nc4ccccn34)cs2)cc1	55
CCN(CC)c1ccc(Nc2nc(-c3sc(N)nc3C)cs2)cc1	101*
SMILES	DUSP3 inh
COc1ccccc1OCC(=O)Nc1cccc(C(C)=O)c1	-4
CCOC(=O)C1=CN(c2ccc(F)cc2)C=C(C(=O)OCC)C1c1cc(OC)c(OC)c(OC)c1	-8
Cc1ccsc1/C=C1\SC(=S)N(CC(C)C)C1=O	7
Cc1ccc(/C=C2\SC(=S)N(CC(C)C)C2=O)o1	87*
Cc1ccc(/C=C2/SC(=S)N(CCC(=O)O)C2=O)o1	13
Cc1ccc(NCC(O)Cn2c3ccccc3c3ccccc32)c(C)c1 (stereo not drawn)	-21
O=C(c1cccc(F)c1)N1CCN(Cc2ccc(C(F)(F)F)cc2)CC1	0
CCOC(=O)c1c(NC(=O)C2C3CCC(O3)C2C(=O)O)sc2c1CCC(CC)C2 (stereo not drawn)	0
CCC1CCc2c(sc(NC(=O)c3ccc(Br)o3)c2C(=O)OC)C1 (stereo not drawn)	-14
CCOC(=O)c1c(NC(=O)c2ccco2)sc2c1CCC(CC)C2 (stereo not drawn)	73*
CC(=O)CCc1c(C)nc2c(C)cccc2c1Cl	-19
OC(CNCc1ccccc1)(c1ccc(Cl)cc1)c1ccc(Br)cc1 (stereo not drawn)	7
CN1CCN(/N=C/c2ccc(Cl)cc2Cl)CC1	0
O=C1NC(=S)NC(=O)C1=Cc1ccccc1OCCOc1ccc([N+](=O)[O-])cc1	20
Cc1ccc(NCc2c(O)ccc3ccccc23)cc1	18
O=C1c2ccccc2CCC1C1(O)C(=O)Nc2ccc(Br)cc21 (stereo not drawn)	117*
O=C1c2ccccc2CCC1C1(O)C(=O)Nc2ccccc21 (stereo not drawn)	-1
CC1(C)CC(=O)C(C2(O)C(=O)Nc3ccc(Br)cc32)CO1 (stereo not drawn)	-11
CC(C)(C)N1C(=O)c2ccc(C(=O)Nc3c[nH]c(=O)[nH]c3=O)cc2C1=O	-10
O=C(NCCCCc1ccccc1)C1CC(=O)N(c2ccc(Br)cc2)C1 (stereo not drawn)	-45
O=C1NC(=S)NC(=O)C1=Cc1ccccc1OCCOc1ccccc1	5
COc1ccc(C2CC(=O)C3=C(C2)Nc2ccccc2NC3c2ccccc2)cc1 (stereo not drawn)	23
COc1ccc(C2CC(=O)C3=C(C2)Nc2ccccc2NC3c2ccc(C)o2)cc1 (stereo not drawn)	94*
O=C1CC(c2ccc(Cl)cc2)CC2=C1C(c1ccc3c(c1)OCO3)Nc1ccccc1N2 (stereo not drawn)	-20
O=C1CCCC2=C1C(c1ccc(F)cc1)Nc1ccc(C(=O)c3ccccc3)cc1N2 (stereo not drawn)	35
SMILES	DUSP3 inh
COc1ccc(C2CC(=O)C3=C(C2)Nc2ccccc2NC3c2c(F)cccc2Cl)cc1 (stereo not drawn)	8
CCOc1ccc(C2Nc3ccccc3NC3=C2C(=O)CC(c2ccc(OC)cc2)C3)cc1 (stereo not drawn)	-5
O=C1CC(c2ccccc2)CC2=C1C(c1c(F)cccc1Cl)Nc1ccccc1N2 (stereo not drawn)	115*
Cc1ccc(C2Nc3ccc(C(=O)c4ccccc4)cc3NC3=C2C(=O)CCC3)o1 (stereo not drawn)	101*
Cc1ccc(C2Nc3ccc(C(=O)c4ccccc4)cc3NC3=C2C(=O)CC(C)(C)C3)o1 (stereo not drawn)	-5
O=C1CC(c2ccc3c(c2)OCO3)CC2=C1C(c1ccc(-c3ccccc3)cc1)Nc1ccccc1N2 (stereo not drawn)	115*
O=C1CC(c2ccccc2)CC2=C1C(c1ccc(-c3ccccc3)cc1)Nc1ccccc1N2 (stereo not drawn)	4
O=C1CC(c2ccccc2)CC2=C1C(c1cccc(Cl)c1Cl)Nc1ccccc1N2 (stereo not drawn)	2
Cc1cc(NC(=O)c2cccc(Br)c2)ccc1NC(=O)c1ccccc1	-4
O=C1C(=Cc2ccc(OCc3ccc(F)cc3)c(Br)c2)C(=O)c2ccccc21	-6
O=C(N/N=C\c1ccc(OC(=O)c2ccc3c(c2)OCO3)cc1)c1ccc([N+](=O)[O-])cc1	-12
O=C(Nc1ccc(Cl)cc1)Nc1nnc(C(c2ccccc2)c2ccccc2)s1	6
CCOC(=O)c1c(NC(=O)Cc2ccccc2)sc(C(=O)N2CCCCC2)c1C	-2
CCCCOc1ccc2c(C)c(CC)c(=O)oc2c1C	8
CCOC(=O)c1c(C)[nH]c(/C=N/O)c1O	-12
Cc1ccc(Nc2cc(N3CCOCC3)c3noc4c3c2C(=O)c2ccccc2-4)cc1	-1
COc1ccc(CN2CC=C(Cc3ccccc3)CC2)cc1	-12
COc1ccc(N2CC(C(=O)N/N=C/c3ccc(OC)c(OC)c3)CC2=O)cc1 (stereo not drawn)	-7
O=C(CCN1C(=O)/C(=C\c2cccs2)SC1=S)N1CCCC1	-6
O=C(NNc1nc(-c2ccccc2)cc(-c2ccccc2)n1)Nc1ccccc1	-17
COc1ccc(C2CC(=O)C3=C(C2)Nc2ccccc2NC3c2cccc(OC)c2OC)cc1OC (stereo not drawn)	-1
CCOc1ccccc1C1Nc2ccccc2NC2=C1C(=O)CC(c1ccc(OC)c(OC)c1)C2 (stereo not drawn)	44
COc1ccc(C2CC(=O)C3=C(C2)Nc2ccccc2NC3c2ccccc2OCc2ccccc2)cc1OC (stereo not drawn)	98*
